Screening results as filed in PubChem BioAssay.
FBA Mtb inh: inhibits M. tuberculosis FBA enzyme; P9WQA3; purified M. tuberculosis FBA, fluorescence read-out; inhibition, % at 1 µM; actives 2.3% (n = 360,000); AID 588726
Target sequence (P9WQA3 whole entry, looked up): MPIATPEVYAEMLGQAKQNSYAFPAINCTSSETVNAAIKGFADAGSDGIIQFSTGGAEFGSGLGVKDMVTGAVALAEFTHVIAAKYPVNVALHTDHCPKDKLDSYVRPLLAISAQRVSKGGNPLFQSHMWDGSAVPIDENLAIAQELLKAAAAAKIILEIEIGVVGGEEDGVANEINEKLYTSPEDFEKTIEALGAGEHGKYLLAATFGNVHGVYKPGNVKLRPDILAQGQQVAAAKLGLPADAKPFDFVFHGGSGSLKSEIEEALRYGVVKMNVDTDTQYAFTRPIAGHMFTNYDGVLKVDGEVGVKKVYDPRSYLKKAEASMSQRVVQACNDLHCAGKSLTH
PrP UTR inh: inhibition of PrP 5' UTR reporter expression | cell-based PrP 5' UTR mRNA reporter, plate reader | actives 0.35% (n = 340,000) | inhibition, % (concentration not given with the values); in the data active = inhibition above about 52%
PfHsp40 rescue: compounds rescuing yeast from Plasmodium falciparum HSP40 toxicity; S. cerevisiae expressing PfHsp40, growth rescue, ATP luminescence; growth rescue, % at 12.5 µM; actives 0.68% (n = 340,000); in the data active = growth rescue above about 28%, passing the limit was not always enough;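 also: yeast W303a lacking pdr1 and pdr3 grown in galactose medium; growth measured after three days at 30 °C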
BJeLR lethal: BJeLR cell viability loss | inhibition, % (test concentration not listed) | BJeLR (HRASV12) viability, CellTiter-Glo ATP luminescence, 48 h | actives 0.17% (n = 300,000); in the data active = inhibition above about 50%
GDH-TPI counter-1: GDH-TPI coupled enzyme inhibition counter-screen; inhibition, % at 4.8 µM; actives 1.2% (n = 360,000); GDH-TPI coupled enzyme counterscreen, NADH absorbance; AID 588335; in the data active = inhibition above about 30%
PrPC TRFRET: inhibitors of human cell surface prion protein PrPC | P04156 | TR-FRET read-out | inhibition, % at 13.8 µM | actives 0.43% (n = 370,000); in the data active = inhibition above about 24%
Mtb FBA inh conf: confirmation of M. tuberculosis fructose-bisphosphate aldolase inhibitors; shares compounds with FBA Mtb inh; purified M. tuberculosis FBA, fluorescence read-out; inhibition, % at 1 µM; actives 78% (n = 5,600); AID 651616
GDH-TPI counter-2: inhibits GDH-TPI coupling enzymes, flagging Mtb FBA hits. shares compounds with FBA Mtb inh. GDH-TPI coupled enzyme counterscreen, fluorescence. inhibition, % at 1 µM. actives 81% (n = 5,600). AID 652141; in the data active = inhibition above about 10%
Hits are given with their value; 0 = inactive; - = no result shown; + = active, no number. This is a sample that favours compounds with a hit; in the whole collection about 4.5% have one here. Rule as the data show it, unless noted: active = inhibition above about 27%; inactive = the rest.

SMILES	FBA Mtb inh	PrP UTR inh	PfHsp40 rescue	BJeLR lethal	GDH-TPI counter-1	PrPC TRFRET	Mtb FBA inh conf	GDH-TPI counter-2
COCCN1CC(O)=C(c2nc3ccccc3c(=O)[nH]2)C1=N	46	0	0	0	0	0	-	+
COC(=O)/C=C1\SC(=NC(=O)c2cccc(Cl)c2)NC1=O	0	0	0	0	0	0	-	-
Cc1ccc2c(CN3CCN(Cc4ccc5c(c4)OCO5)CC3)cc(=O)oc2c1C	0	0	0	0	0	0	-	-
C=CCN(CC=C)Cc1c(O)ccc2c(=O)c(-c3ccccc3)coc12	53	0	0	0	0	0	34	27
COC(=O)c1sccc1NC(=S)Nc1ccc(F)cc1F	70	0	0	0	0	0	79	51
CC(=O)Nc1ccc(Nc2nc(C)cc(C)n2)cc1	0	0	0	0	0	0	-	-
Fc1cc(Cl)cc2ccc(-c3ccccc3)nc12	0	-	-	-	-	0	-	-
CC(=O)Nc1sc2c(c1-c1nc3ccccc3s1)CCOC2	-	-	-	-	-	0	-	-
Cc1cc(OCC(=O)NC(Cc2ccc(Cl)cc2)C(=O)O)c2c3c(c(=O)oc2c1)CCCC3 (stereo not given)	70.5	0	0	0	0	0	0	0
C/C(C=NNC(=O)CSc1nc2ccccc2n1Cc1ccccc1Cl)=C\c1ccccc1	-	-	-	-	-	0	-	-
COc1cccc(NC(=O)N2CCCC2C(=O)Nc2ccc3c(c2)OCO3)c1 (stereo not given)	0	0	0	0	0	0	-	-
COCCNc1nc(C)cc(-c2cc(C(=O)Nc3ccccc3)on2)n1	0	0	0	0	0	-	-	-
Cc1cccn2c(=O)c3cc(S(=O)(=O)c4ccccc4)c(=N)n(Cc4ccc(F)cc4)c3nc12	0	0	0	0	0	0	-	-
Cc1ccc(C(=O)N(Cc2ccco2)c2c(N)n(Cc3ccccc3)c(=O)[nH]c2=O)cc1	0	-	-	-	0	0	-	-
Cc1ccccc1NC(=O)CNc1ccccc1C(=O)NCc1ccco1	48.1	0	0	0	0	0	166.2	143.3
COC(=O)C(Cc1ccccc1)NC(=O)C(CC(C)C)NC(=O)OC(C)(C)C (stereo not given)	0	0	0	0	0	0	-	-
CC(OC(=O)c1ccccc1NCCO)C(=O)Nc1ccc(S(=O)(=O)N2CCOCC2)cc1 (stereo not given)	57.3	0	0	0	0	0	58.0	53.7
COc1ccc(-c2cc(C(F)(F)F)n3nc(C(=O)NCCCn4ccnc4)cc3n2)cc1	48.2	0	0	0	0	0	0	0
CC(=O)/C(=C(/O)c1ccccc1)c1nc2ccccc2[nH]1	0	0	0	0	0	0	-	-
O=C(O)C(=O)/C(=C\c1cccc(Cl)c1)c1ccc2ccccc2n1	79	0	0	0	0	0	+	+
O=[N+]([O-])c1ccc(S(=O)(=O)Nc2nc3ccccc3nc2Nc2ccccc2)cc1	0	0	0	0	0	0	-	-
COc1ccc(-c2coc3c(CN4CCCCC4C)c(O)ccc3c2=O)cc1 (stereo not given)	78	0	0	0	0	0	70	46
CN(CCOc1ccc(Cl)cc1)C(=O)c1cc(-c2ccco2)nc2ccccc12	36.5	0	0	0	0	0	173.9	127.2
CCN(CC(=O)Nc1c(F)cccc1F)C(=O)COc1ccc2c(C)cc(=O)oc2c1	29.9	0	0	0	0	0	123.4	109.3
OCCCNc1ncnc2sc(-c3ccccc3)cc12	29.8	0	0	0	0	0	54.8	44.9
SMILES	FBA Mtb inh	PrP UTR inh	PfHsp40 rescue	BJeLR lethal	GDH-TPI counter-1	PrPC TRFRET	Mtb FBA inh conf	GDH-TPI counter-2
Cc1cc(C)cc(C(=O)OCCN2CCN(C3CN(Cc4cn(Cc5ccc([N+](=O)[O-])cc5)nn4)S(=O)(=O)C3)CC2)c1 (stereo not given)	-	-	-	-	-	0	-	-
CCSc1nnc(NC(=O)/C=C/c2ccco2)s1	0	0	0	0	0	0	-	-
O=C(COC(=O)Cn1cnc2ccccc21)NCCc1ccc(Cl)cc1	56	0	0	0	0	0	46	36
C=C(C)COc1ccc2c(C)c(CC(=O)OC)c(=O)oc2c1C	89	0	0	-	0	-	76	62
CCOC(=O)c1c(C)c(C(=O)N2CCN(c3ccc(F)cc3)CC2)c(C)n1C	0	0	0	0	0	0	-	-
C/C(=N\N=C(/N)SC1CC(=O)N(c2ccc(Cl)cc2)C1=O)c1cccs1 (stereo not given)	0	0	0	0	0	0	-	-
COC(=O)[C@]12C[C@H](CC(=O)NCc3cccc(C(F)(F)F)c3)C(=O)N(Cc3cccc4ccccc34)C1=C[C@H](COCc1ccccc1)O[C@@H]2C	-	-	-	-	-	0	-	-
Cc1ccnc(NC(=O)c2cc(S(=O)(=O)N3CCCCC3)ccc2Cl)c1	38	0	0	0	0	0	92	84
COCC1OC(OC(C)C(O)c2cnc3nc(N)[nH]c(=O)c3n2)C(O)C(OC)C1O (stereo not given)	103	-	-	-	0	0	92	66
COc1cc(Cl)cc(/C=N\NC(=O)c2ccc3c(c2)OCO3)c1O	27	-	-	-	0	0	135	114
O=C(NCCOC(=O)c1c(F)cccc1Cl)c1c(F)cccc1Cl	0	0	0	0	0	0	-	-
Nc1nc(SCc2ccccc2)c2ncn(C3CCCO3)c2n1 (stereo not given)	0	0	0	-	0	0	-	-
O=C(O)c1ccc(-c2ccccc2)[nH]c1=O	105.6	0	0	0	0	0	+	+
CC1(C)Cc2cccc(OCC(=O)N3CCN(c4cccc(Cl)c4)CC3)c2O1	0	0	0	0	0	0	-	-
Cn1c(=O)c2c(nc(SCCN3CCCCC3)n2Cc2ccc(Cl)cc2)n(C)c1=O	44	0	0	0	0	0	80	68
O=C(O)CCC(=O)Nc1nc2nccc(-c3ccccc3)n2n1	45.3	-	0	0	0	0	+	181.4
Cc1nc2c(c(C)nn2-c2ccccc2)c(C)c1CCC(=O)NCCCOC(C)C	40.6	0	0	0	0	0	40.2	36.1
CCCn1c(-c2cc(OC)c(OC)c(OC)c2)nc2c1c(=O)[nH]c(=O)n2Cc1ccccc1	41	0	0	0	0	0	0	0
Cc1ccc(C(=O)NCC(=O)OCc2csc(-c3ccccc3)n2)cc1	0	0	0	0	0	0	-	-
COc1ccc(CN2C/C(=C/c3ccc(C)cc3)N3C(=O)C[C@@H](c4ccccc4)N=C23)c(OC)c1	-	-	-	-	-	0	-	-
COc1ccccc1N1CC(O)=C(c2nc3ccccc3c(=O)[nH]2)C1=N	38	0	0	0	0	0	146	111
OCc1ccccc1-c1nc(NCC2CC2)nc2ccsc12	72	-	-	-	0	0	63	55
CNC(=O)c1cn2c3c(ccc(Cl)c3c1=O)OC(C)C2 (stereo not given)	37	0	0	-	0	0	0	0
